# According to PubChem BioAssay (NCI):
# This is part of a sample that, as a whole, favours compounds with a hit. Of some 83,000 tested, about 20% had one in any assay.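 Negative percent growth values reflect cell death: -40 means 40% of the cells present at the start died, and -100 means all died.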 Values without a mark were called inactive. The source made the active and inactive calls. The calls were made as follows: active = growth percent below 10; inactive = the rest.
# Experiments:
# Assay in all cases: NCI-60 one-dose screen, 48 h (100 = growth as untreated, 0 = no growth, -100 = all killed)
# Conditions in all cases: 10 µM unless noted
# [1] = tested on: DU-145 prostate
# [2] = tested on: MALME-3M melanoma
# [3] = tested on: MDA-MB-231 breast
# [4] = tested on: RXF 393 renal
# [5] = tested on: SF-268 CNS
# [6] = tested on: SF-295 CNS
# [7] = tested on: SF-539 CNS
# [8] = tested on: UACC-257 melanoma
# [9] = tested on: M14 melanoma
# [10] = tested on: HCT-15 colon
# [11] = tested on: HT29 colon
# [12] = tested on: SNB-75 CNS
# [13] = tested on: SNB-19 CNS
# [14] = tested on: U251 CNS
# [15] = tested on: PC-3 prostate
# [16] = tested on: SK-MEL-5 melanoma
# [17] = tested on: UACC-62 melanoma
# [18] = tested on: LOX IMVI melanoma
# [19] = tested on: SK-MEL-28 melanoma
SMILES,growth [1],growth [2],growth [3],growth [4],growth [5],growth [6],growth [7],growth [8],growth [9],growth [10],growth [11],growth [12],growth [13],growth [14],growth [15],growth [16],growth [17],growth [18],growth [19]
CC(=O)c1cc2c(N)c(C(=O)Nc3cccc(Cl)c3)sc2nc1C,87.3%,102%,87.5%,79.7%,93.2%,84.3%,85.3%,82.5%,67.1%,72.4%,82.3%,82.6%,91.3%,91.4%,74.4%,43.2%,56.2%,89.5%,92.9%
CCn1c(SC)nnc1-c1cc2c([nH]c3ccccc32)c(-c2cccc(O)c2)n1,28.1%,33.1%,23.1%,-32.9% (active),32.4%,-20.1% (active),-9.07% (active),57.4%,10.8%,20.4%,50.7%,-23.1% (active),52.8%,15.5%,24.6%,-16.2% (active),36.7%,16.5%,41.3%
COc1ccc(/C=N/C2=NNC(C)(c3ccccc3O)N2C(Cc2c[nH]c3ccccc23)C(=O)O)cc1 (centres undefined),58.9%,12.9%,28.8%,35.5%,40.2%,35.3%,45.2%,23.5%,10.8%,39.7%,5.86% (active),32.5%,27.8%,21%,23.8%,-78.3% (active),17.7%,19.2%,33.5%
CCCCCn1ncc(-c2c(O)c(O)cc3c(O)c(-c4c(C)cc5c(-c6cnn(CCCCC)n6)c(O)c(O)cc5c4O)c(C)cc23)n1,22.9%,27%,32.9%,-4.68% (active),5.18% (active),10%,3.31% (active),16.2%,-20.8% (active),14%,-20.9% (active),34.2%,22%,-33.3% (active),-25.3% (active),-49.2% (active),-11.8% (active),-40.7% (active),25.9%
CCCOC(=O)c1ccc([N+](=O)[O-])o1,118%,116%,103%,109%,100%,120%,93.8%,110%,98.8%,102%,92.2%,83.7%,111%,101%,91.6%,116%,104%,101%,106%
CCCCNC(=O)Oc1ccc(/C(=C(/CC)Cc2ccccc2)c2ccc(OCCCN(C)C)cc2)cc1,89.2%,93.4%,78.9%,70.7%,77.8%,94.9%,88.5%,104%,81.8%,57.7%,15.4%,75.5%,90.7%,68.9%,81.2%,84.5%,106%,59%,95.9%
N#CC1=C(N)Oc2c(ccc3ccccc23)C1c1cc(=O)oc2ccc(Cl)cc12 (centres undefined),19.4%,77.8%,50%,7.4% (active),56.1%,14.1%,3.16% (active),73.5%,3.47% (active),25.8%,6.85% (active),20.2%,33.4%,24.4%,18.2%,28.3%,36.5%,42%,62.9%
Cc1cc(N2CCOCC2)nc(N(CCNc2ccnc3cc(Cl)ccc23)Cc2ccco2)n1,53.4%,62.8%,7.62% (active),10.6%,71.8%,6.25% (active),-31.8% (active),49.8%,39.5%,35.8%,3.4% (active),59.5%,41.5%,6.13% (active),46.7%,39.7%,26%,18.1%,52.4%
Cc1ccc2oc(=O)cc(C3C(C#N)=C(N)Oc4c3ccc3ccccc43)c2c1 (centres undefined),96.3%,95.5%,81.9%,79.2%,82.7%,75.8%,82.6%,85.4%,61.5%,51.1%,38.8%,67.5%,84.9%,82.8%,55.6%,61.1%,61.4%,75.4%,86.2%
C=C1C(=O)O[C@H]2[C@H]1CC/C(COC(=O)c1ccc(Br)cc1)=C\CC[C@@]1(C)O[C@@H]21,-33.7% (active),-54.1% (active),-56% (active),-86% (active),24.6%,63.7%,-76.3% (active),50.3%,-22.8% (active),-26.3% (active),-51.8% (active),56%,24%,4.28% (active),20.3%,8.33% (active),-52.4% (active),-94.6% (active),-27% (active)
O=C(CNc1cccnc1)Nc1ccc(C(=O)/C=C/c2ccc(Cl)cc2)cc1,103%,89.3%,77%,98.8%,91.4%,93.9%,99.6%,105%,88.4%,88.6%,90%,87.8%,101%,82.1%,89.4%,91.1%,84.9%,86%,96.4%
COC(=O)CCCNS(=O)(=O)c1cc(C(=O)Nc2ccc(NC(=O)c3cc(S(=O)(=O)NCCCC(=O)OC)c(O)c(O)c3O)cc2)c(O)c(O)c1O,98.1%,105%,94.7%,107%,91.9%,98.1%,102%,96.2%,98.3%,92.1%,79.8%,95.1%,96.1%,70.3%,83.3%,93.6%,76.7%,2.88% (active),110%
C=C1C(=O)O[C@H]2[C@H]1CC/C(COC(=O)c1ccc(Cl)nc1)=C\CC[C@@]1(C)O[C@@H]21,12.4%,-51% (active),-2.63% (active),-73.1% (active),56.9%,74.9%,-34.5% (active),34.4%,9.23% (active),-14.6% (active),-6.31% (active),74.9%,56%,44.1%,53.2%,44.8%,-25.6% (active),-79.3% (active),1.37% (active)
CCc1c2cc(Cl)ccc2n2cc(Cc3ccccc3)[nH]c(=O)c12,104%,85.3%,97.4%,116%,95.4%,98.1%,103%,104%,99.9%,98.9%,110%,96.9%,104%,99.5%,97.4%,104%,98.2%,98.2%,107%
CC(C)(C)OC(=O)N1CC(Cn2cc(C(F)(F)F)c3c(Cl)ncnc32)C1,-100% (active),80.6%,0.765% (active),-63.7% (active),-86.9% (active),30.4%,79.9%,-37.9% (active),-87.4% (active),-41.4% (active),-62.2% (active),-52.5% (active),-89.8% (active),-98% (active),-75% (active),-84.6% (active),-78.1% (active),-86.9% (active),-79.6% (active)
CC(C)(C)OC(=O)N1CCN(CCn2cc(C(F)(F)F)c3c(Cl)ncnc32)CC1,39.8%,112%,57.9%,47%,69.5%,99.6%,97.3%,85.4%,14%,10.9%,23.5%,111%,37.3%,17.3%,8.61% (active),80%,55.4%,-81% (active),52.8%
